This passage reports PBM binding z-score results from the supplement of paper PMC6555819.

The assay deals with VDR:RXRa (NR concentration 270 nM, RXRa partner concentration 90 nM). Description: PBM binding z-score (relative to random genomic background probes); higher = stronger binding; sequences stand for … in GC…GCGATTGACAGCGTAGAATGAAGG
The procedure:
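Protein-binding microarray (Agilent 4x180K custom design, double-stranded 60-nt probes: 5' GC cap, 34-nt variable region, 24-nt constant primer region; full probe sequence given). Purified or IVT nuclear receptor:RXRα heterodimers (3:1 NR:RXRα, mostly 270:90 nM) or homodimers were incubated for 1 h in PBS with 2% milk and no ligand, then detected with Alexa488 antibodies. Fluorescence from o1-orientation probes (~5 replicates averaged) was converted to z-scores against 500 random hg19 background probes. Variable regions are seed direct-repeat (DR0–DR5) sites, all their single-nucleotide variants and half-site ablations.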
Sequence CCTACTGGGCCAAGAAGGTCATTGATGCCGATAA had a PBM binding z-score of 3.97.

As to CGTCCAAGTTCATAGGAGGTCAGTGAAGACAGAT, the PBM binding z-score was found to be 5.91.

In the case of TATACAGGGTCAAAGGCCAGAGGACGAATGTCGA, the PBM binding z-score turned out to be 4.73.

ATATGTAGGTTAAGGGTCGTTCAGGTTGGTTCGC showed a PBM binding z-score of 3.88.

Turning to CGAACTAGGTCAAGGAAAGTGAATCTCCGCACGC, the PBM binding z-score was 1.02.

TCTGCTAGGTCAACGATGGTCAGCTAATCTGCTA returned a PBM binding z-score of 1.54.

CAAACTAGGTCAAGAGGTCAAAGCCCGCTTCCCG: the PBM binding z-score was found to be 5.9.

Regarding TGAATGAGGTTATAAGAACAGGGAACGTTGCAAA, the PBM binding z-score was determined as 0.915.

Consider GCATATAGGTAAAACAAGGTGAAAGTCCGATTGT, for which the PBM binding z-score stood at 0.401.

As to TTACCAAGGTGAGCTGAGGTCGTCGATCCAACTC, the PBM binding z-score is 3.49.

Consider TCTGCTAGGTCTGTTGGTCAGCTAACGAGCTGCC, for which the PBM binding z-score is -0.568.

Turning to CCTATTAGTTGACCATAAGGGCAAACGAAGCTCG, the PBM binding z-score was determined as 0.834.

CAAACTAGGTCCCCGGAAGGTCAAAGTCCGCATG registered a PBM binding z-score of 3.23.

As to TCTATTAGTTGAAGGGCAACCAACGAGTCCGTTT, the PBM binding z-score was 1.11.

On to AATTACGGGTCAACGAGGTTATAGCACGCGTATA, for which the PBM binding z-score came out at 7.73.

For AATACAGGGTCATCGTAGGACAGAGTACGCACAG, the PBM binding z-score is 5.5.

With GGAACGAGGGCAATGTTGATAGCATCTGTCGACG, the PBM binding z-score worked out at 0.402.

AGAATGAGGTTATTAGGATCAGGGAATTGCGGTC registered a PBM binding z-score of 2.7.

In the case of GCTGCTAGGTCAACTGATGGTCAGCCAAAGCTCG, the PBM binding z-score worked out at 1.58.

TCTATTAGTTGAAGGGCAGCCGACGAGTCCGTTT showed a PBM binding z-score of 0.97.

For the sequence CAAACTAGGTCACCGGAAGGTCGAAGTCCGCATG, the PBM binding z-score came out at 4.47.

Regarding TAGCCGAGGTCATGGGCCAGTATACCACGCGAAC, the PBM binding z-score came out at 5.46.

Regarding GCGACTGGGGCATCAGCGGGTTACCATAACTTAA, the PBM binding z-score is -0.262.

TGGCCTAGGTCATTCAGGGGCCAGTATAGAAAGC: the PBM binding z-score came out at 2.79.

As to CGTCCAAGGTCATAGGAGGGCAGTGAAGACAGAT, the PBM binding z-score was 5.36.

Take TCTCGGAGGAGACGAAGGTCAGAGCTTTCCAGAG: the PBM binding z-score amounted to 0.483.

On to CGAACTAGCTCAGAACAGGACAGTGAAGGATGAT, for which the PBM binding z-score was -0.427.

For the sequence TCTGCTAGGTCAGTTGGTCAGCGAACGAGCTGCC, the PBM binding z-score amounted to 0.114.

Regarding GCTGCTAGTTCAGGTTGGTCAGCTAACGGGTACG, the PBM binding z-score turned out to be 0.0828.

CGTATTAGTTGACCATAAGGGCAACCGAAGCTCG came in with a PBM binding z-score of 0.396.

ACTCGGAGGACAAAGGTCAGAGCTACGCCAGTGA yielded a PBM binding z-score of 3.36.

Sequence CGAACTAGGTCGTTGACAGGACAGTGAATAGTAA returned a PBM binding z-score of 0.71.

TCTCGGAGGACACGAAAGGTCAGAGTTCGACATC displayed a PBM binding z-score of 4.18.

ATATGTAGGGTACATCCGGGTCATTCAGGCTATG yielded a PBM binding z-score of 5.09.

The sequence AGTCAAAGTTCATGTAGGTAACGTAAGATATGCT came in with a PBM binding z-score of 4.84.

ATACCAAGGTGATCATGAGGTCGTTGATACTAAC showed a PBM binding z-score of 3.38.

With CATACATGGTCAGCTAGGCCAGAGTAGGGACGGC, the PBM binding z-score was -0.459.

TCTTGTAGATCAATAGAGTTTAAGAAAGTGCGCT returned a PBM binding z-score of 1.23.

For the sequence CTCGAAAGGTCGTGCACAGGTGAGTATACCAAAC, the PBM binding z-score turned out to be 3.8.

Turning to CCTACTGTGCCATCAGGTCATTGATATCAACGTT, the PBM binding z-score was determined as 2.56.
